Measured values published in the supplement of paper PMC12645437, “Orthogonal IMiD-Degron Pairs Induce Selective Protein Degradation in Cells” (ACS Chemical Biology, 2025).
In all, about 8,300 sequences were measured (“log2 fold change of degron read counts, EGFP-low vs EGFP+ sorted cells (limma voom), compound-induced degradation”: median about -1.1, highest 2% from about 3.2 on). Shown is part of a subset that was picked to be rich in the highest values.

T1: CRBN, Q96SW2
T1 chain: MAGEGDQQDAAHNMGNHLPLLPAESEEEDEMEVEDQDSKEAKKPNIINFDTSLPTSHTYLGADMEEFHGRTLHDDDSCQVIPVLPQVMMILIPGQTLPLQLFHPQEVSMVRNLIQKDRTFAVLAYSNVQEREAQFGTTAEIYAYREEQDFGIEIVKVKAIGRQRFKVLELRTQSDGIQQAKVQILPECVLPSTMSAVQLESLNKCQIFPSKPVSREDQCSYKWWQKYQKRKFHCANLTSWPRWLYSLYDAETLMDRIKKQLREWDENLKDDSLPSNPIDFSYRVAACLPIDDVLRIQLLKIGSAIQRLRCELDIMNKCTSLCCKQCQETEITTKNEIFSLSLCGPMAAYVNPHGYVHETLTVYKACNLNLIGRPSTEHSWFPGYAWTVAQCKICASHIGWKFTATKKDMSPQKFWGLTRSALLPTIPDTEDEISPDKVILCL


Target: T1, CRBN, Q96SW2
Assay: log2 fold change of degron read counts, EGFP-low vs EGFP+ sorted cells (limma voom), compound-induced degradation; higher = more compound-induced degradation of the degron-EGFP fusion; degrons are variants of IKZF1/3 zinc finger 2; compound dose not given here
Conditions: Jurkat, 18 h
[1] = compound: compound 19 (5-tert-butyl-thalidomide)
[2] = compound: compound 22 (5-morpholino-thalidomide)
[3] = compound: compound 33 (diphenyl IMiD analogue)
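Further: pooled lentiviral library of zinc finger degron-EGFP fusions in mCherry-positive Jurkat cells, FACS-sorted after compound exposure, with degron abundance counted by next-generation sequencing.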

Sequence | log2 fold change of degron read counts [1] | log2 fold change of degron read counts [2] | log2 fold change of degron read counts [3] | log2 fold change of degron read counts (compound: thalidomide)
LCCPICGFTCTQKGNLLRHIKL [46L_47C_49P_50I_52G_53F_54T_55C_67L_, Q9UKT9] | 2.3 | 2.71 | 3.14 | 3.38
LDCPICGFTCTQKGNLLRHIKL [46L_47D_49P_50I_52G_53F_54T_55C_67L_, Q9UKT9] | 1.14 | 0.297 | 1.7 | 2.41
LNCPICGFTCTQKGNLLRHIKL [46L_47N_49P_50I_52G_53F_54T_55C_67L_, Q9UKT9] | 2.24 | 1.48 | 1.4 | 1.99
FFCNQCGHLFTQKGNLLRHIKL [46F_47F_49N_50Q_52G_53H_54L_55F_67L_, Q9UKT9] | -1.66 | -2.07 | -1.87 | -1.3
FSCDICGAAFTQKGNLLRHIKL [46F_47S_49D_50I_52G_53A_54A_55F_67L_, Q9UKT9] | 2.34 | 2.19 | 1.4 | 0.487
FFCPICGAQFTQKGNLLRHIKL [46F_47F_49P_50I_52G_53A_54Q_55F_67L_, Q9UKT9] | 3.07 | 3.66 | 2.49 | 1.8
FICPICGAQFTQKGNLLRHIKL [46F_47I_49P_50I_52G_53A_54Q_55F_67L_, Q9UKT9] | -0.147 | 2.86 | 2.84 | 2.97
FSCPICGAQFTQKGNLLRHIKL [46F_47S_49P_50I_52G_53A_54Q_55F_67L_, Q9UKT9] | 2.37 | 2.25 | 1.87 | 1.54
FWCPICGAQFTQKGNLLRHIKL [46F_47W_49P_50I_52G_53A_54Q_55F_67L_, Q9UKT9] | 3.01 | 3.69 | 2.52 | 1.76
FKCPICGAQFTQKGNLLRHIKL [46F_47K_49P_50I_52G_53A_54Q_55F_67L_, Q9UKT9] | -0.0361 | -1.47 | -1.09 | 0.0895
FMCPICGAQFTQKGNLLRHIKL [46F_47M_49P_50I_52G_53A_54Q_55F_67L_, Q9UKT9] | 0.245 | 1.26 | 2.62 | 1.97
FECPICGAQFTQKGNLLRHIKL [46F_47E_49P_50I_52G_53A_54Q_55F_67L_, Q9UKT9] | -0.254 | -0.469 | 2.11 | 2.88
FVCPICGAQFTQKGNLLRHIKL [46F_47V_49P_50I_52G_53A_54Q_55F_67L_, Q9UKT9] | 0.269 | 3.03 | 2.65 | 2.8
FRCPICGAQFTQKGNLLRHIKL [46F_47R_49P_50I_52G_53A_54Q_55F_67L_, Q9UKT9] | -0.000477 | 0.626 | 1.17 | 1.41
FACPICGAQFTQKGNLLRHIKL [46F_47A_49P_50I_52G_53A_54Q_55F_67L_, Q9UKT9] | 3.33 | 2.33 | 1.68 | 1.29
FYCPICGAQFTQKGNLLRHIKL [46F_47Y_49P_50I_52G_53A_54Q_55F_67L_, Q9UKT9] | 3.2 | 3.56 | 2.65 | 1.7

Sequence | log2 fold change of degron read counts [1] | log2 fold change of degron read counts [2] | log2 fold change of degron read counts [3] | log2 fold change of degron read counts (compound: thalidomide)
FTCPICGAQFTQKGNLLRHIKL [46F_47T_49P_50I_52G_53A_54Q_55F_67L_, Q9UKT9] | 0.221 | 2.57 | 2.32 | 3.06
FWCEICGRSFTQKGNLLRHIKL [46F_47W_49E_50I_52G_53R_54S_55F_67L_, Q9UKT9] | 0.727 | 1.06 | 0.626 | -1.3
FWCPVCGAFFTQKGNLLRHIKL [46F_47W_49P_50V_52G_53A_54F_55F_67L_, Q9UKT9] | 2.23 | 2.56 | 1.97 | 0.614
FICNVCGACFTQKGNLLRHIKL [46F_47I_49N_50V_52G_53A_54C_55F_67L_, Q9UKT9] | -2.35 | -0.443 | 0.594 | 0.469
FRCNQCGHHFTQKGNLLRHIKL [46F_47R_49N_50Q_52G_53H_54H_55F_67L_, Q9UKT9] | -2.62 | -2.49 | -2.68 | -2.74
FMCNVCGAVFTQKGNLLRHIKL [46F_47M_49N_50V_52G_53A_54V_55F_67L_, Q9UKT9] | -2.62 | -1.87 | 0.807 | -0.813
FCCEVCGAWFTQKGNLLRHIKL [46F_47C_49E_50V_52G_53A_54W_55F_67L_, Q9UKT9] | -0.654 | -0.581 | 0.156 | -0.895
FKCEICGADFTQKGNLLRHIKL [46F_47K_49E_50I_52G_53A_54D_55F_67L_, Q9UKT9] | -1.37 | -3.36 | -2.54 | -1.55
FFCPQCGAHFTQKGNLLRHIKL [46F_47F_49P_50Q_52G_53A_54H_55F_67L_, Q9UKT9] | 0.0594 | 0.455 | 0.502 | -0.835
FSCPICGRAFTQKGNLLRHIKL [46F_47S_49P_50I_52G_53R_54A_55F_67L_, Q9UKT9] | -0.662 | -1.1 | 0.646 | 0.0583
FHCPICGAQFTQKGNLLRHIKL [46F_47H_49P_50I_52G_53A_54Q_55F_67L_, Q9UKT9] | 2.46 | 2.8 | 2.49 | 1.66
FDCPICGAQFTQKGNLLRHIKL [46F_47D_49P_50I_52G_53A_54Q_55F_67L_, Q9UKT9] | 2.24 | 1.5 | 1.26 | 2.56
FCCPICGAQFTQKGNLLRHIKL [46F_47C_49P_50I_52G_53A_54Q_55F_67L_, Q9UKT9] | 2.39 | 2.66 | 2.87 | 1.93
FGCPICGAQFTQKGNLLRHIKL [46F_47G_49P_50I_52G_53A_54Q_55F_67L_, Q9UKT9] | 3.58 | 2.65 | 1.84 | 1.37
FNCPICGAQFTQKGNLLRHIKL [46F_47N_49P_50I_52G_53A_54Q_55F_67L_, Q9UKT9] | 2.48 | 1.86 | 1.27 | 1.1
FQCPICGAQFTQKGNLLRHIKL [46F_47Q_49P_50I_52G_53A_54Q_55F_67L_, Q9UKT9] | 0.697 | 2.72 | 2.41 | 3.65
